Compound activity from PubChem BioAssay.
VDR inhibitor: inhibitors of human vitamin D receptor; Potency, µM, for inactives: max response, negative = inhibition, actives largely listed as inhibitors; hit rate 0.93% among 400,000; VDR-SRC2-3 peptide fluorescence polarization, 2 h; P11473; also: % is scaled to controls: 0 for no effect and ±100 for the full control effect
Target sequence (P11473 whole entry, looked up): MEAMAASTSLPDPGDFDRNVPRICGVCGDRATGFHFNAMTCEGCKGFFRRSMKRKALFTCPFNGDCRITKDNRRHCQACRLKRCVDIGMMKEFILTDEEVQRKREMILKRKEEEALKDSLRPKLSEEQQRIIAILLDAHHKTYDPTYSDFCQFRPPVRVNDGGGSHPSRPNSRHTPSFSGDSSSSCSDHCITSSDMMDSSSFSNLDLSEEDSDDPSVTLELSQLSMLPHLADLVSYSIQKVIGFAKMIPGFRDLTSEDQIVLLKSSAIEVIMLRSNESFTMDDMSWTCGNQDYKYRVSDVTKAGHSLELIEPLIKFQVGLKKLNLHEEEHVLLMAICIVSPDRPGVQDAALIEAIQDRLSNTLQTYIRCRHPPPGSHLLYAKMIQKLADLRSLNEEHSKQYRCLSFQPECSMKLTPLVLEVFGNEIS
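Signal is fluorescence polarization, reporting how far test compounds block the interaction of VDR with the SRC2-3 coregulator peptide after a 2 h room-temperature incubation.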
HP1b binding inh: inhibitors of HP1-beta chromodomain binding to methylated histone tails; P83916; AlphaScreen HP1-beta / biotin-H3K9me3 peptide binding; Potency, µM (highest dose often 114 µM), inactives show top-dose activity change, negative = inhibition, hits mostly inhibitors; hit rate 0.56% among 390,000; also: nearly all actives have a fitted effect of over 70% in size
Target sequence (P83916 whole entry, looked up): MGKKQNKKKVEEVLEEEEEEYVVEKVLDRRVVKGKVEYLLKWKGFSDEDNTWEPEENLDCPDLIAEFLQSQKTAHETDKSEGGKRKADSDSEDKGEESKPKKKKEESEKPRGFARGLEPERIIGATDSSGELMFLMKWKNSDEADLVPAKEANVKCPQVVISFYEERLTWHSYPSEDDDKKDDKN
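AlphaScreen: HP1-beta (50 nM) preformed 30 min with biotin-H3(1-18)K9me3 peptide (50 nM) in PBS pH 7.4, 0.01% Tween-20. Compound added for 30 min at RT, then streptavidin donor/nickel chelate acceptor beads (10 ug/mL) for 30 min.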
JMJD2A Tudor: inhibitors of human JMJD2A Tudor domain; O75164; AlphaScreen JMJD2A-Tudor / H3K4me3 peptide binding; Potency, µM (top dose mostly 114 µM), for the others: top-dose activity change, negative = inhibition, most hits filed as inhibitors; hit rate 4.4% among 390,000; also: % is scaled to controls: 0 for no effect and ±100 for the full control effect; nearly all actives have a fitted effect of over 50% in size
PLK1 PBD inh: PLK1 (human) polo-box domain binding inhibition; P53350; Plk1 PBD binding of FITC phosphopeptide, fluorescence polarization; Potency, µM, without a hit: max response, negative = inhibition, hits mostly inhibitors; hit rate 2.8% among 360,000; also: series mostly up to about 57 µM; % is scaled to controls: 0 for no effect and ±100 for the full control effect; nearly all actives have a fitted effect of over 65% in size
L3MBTL1 inh: blocks human L3MBTL1 | Q9Y468 | AlphaScreen L3MBTL1–H3K9me1 peptide binding | Potency, µM (highest dose often 57.1 µM), for inactives: top-dose activity, negative = inhibition, hits mostly inhibitors | hit rate 0.66% among 230,000 | AID 485360; also: % is scaled to controls: 0 for no effect and ±100 for the full control effect; nearly all actives have a fitted effect of over 60% in size
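AlphaScreen assay: L3MBTL1 (50 nM final) was preincubated 30 min at room temperature with biotinylated H3(1-15)K9me1 peptide (75 nM final), then 30 min with library compounds; streptavidin donor and nickel chelate acceptor beads (10 ug/mL final) added, 30 min dark.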
BAZ2B inh: inhibitors of human BAZ2B bromodomain | Q9UIF8 | AlphaScreen BAZ2B-H3K14Ac peptide displacement | Potency, µM (highest dose often 114 µM), without a hit: at the highest dose activity change, negative = inhibition, usual class: inhibitors | hit rate 4.4% among 360,000; also: % is scaled to controls: 0 for no effect and ±100 for the full control effect; nearly all actives have a fitted effect of over 60% in size
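Compounds, titrated to a top concentration of 110 uM, were incubated 30 min at room temperature with preformed BAZ2B/acetyl-K14 H3 peptide complex (50 nM each). Proximity signal was measured by AlphaScreen after 20 min with beads.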
* hit, by the source's call; u = inconclusive; x = no result shown; [ ] = remark or other dose. Sampled rows, rich in hits. Any-hit rate of the full collection: about 6.9%. Calls follow the shape of the dose curve; as a rule, active = well fitted curve in the direction sought with a large enough effect; inconclusive = small, poorly fitted or top-dose-only effect, or another doubt; inactive = no such curve, though single readings can be large; an effect the other way counts as inactive or inconclusive. Potency is read from the fitted curve at half-maximal effect.

SMILES	VDR inhibitor	HP1b binding inh	JMJD2A Tudor	PLK1 PBD inh	L3MBTL1 inh	BAZ2B inh
CC(NC(=O)Cn1cc(C(=O)C2CC2)c2ccccc21)c1ccccc1 (stereo not drawn)	-23.8%	-5.4%	79.4µM*	29.9µM*	-1.3%	9.0%
COc1ccc(OC)c(C(c2nnnn2CC2CCCO2)N2CCN(C3CCCC3)CC2)c1 (stereo not drawn)	13.1%	13.3%	-17.1%	-10.7%	-5.6%	u
Cc1cc(C)n2nc(C(=O)OCC(=O)c3ccccc3Cl)nc2n1	-15.5%	32.1%	-9.0%	-3.9%	1.9%	-0.6%
Oc1ccc2cc(Br)ccc2c1CN1CCCC1	23.4%	-18.8%	-12.5%	u	-1.9%	x
Cn1cc(P(=S)(N2CCOCC2)N2CCOCC2)cc1P(=O)(N1CCOCC1)N1CCOCC1	u	u	u	13.4µM*	5.0%	-2.7%
COc1ccc(C(=O)Nc2nnc(SCc3cc(=O)c4cc(C)ccc4[nH]3)s2)cc1OC	16.8%	27.8%[57 µM]	-26.0%	x	x	3.0%
COCCN1C=C2C(=O)C(C)(OC(=O)CCC(=O)OC)C(=O)C(Br)=C2C=C1c1ccc(OC)cc1 (stereo not drawn)	22.4µM*	-8.3%	u	u	x	x
Nc1nc(-c2ccc3c(c2)CCCC3)cs1	9.5%	-33.5%	u	-16.8%	-0.6%	44.7µM*
CCC1(c2ccccc2)NC(=O)N(CC(=O)Nc2ccc(N3CCCC3)cc2C)C1=O (stereo not drawn)	-8.6%	u	44.7µM*	-6.5%	-21.4%	44.7µM*
CCOC(=O)C1(C)CCCN1C(=O)c1sccc1C (stereo not drawn)	x	x	x	-10.0%	x	x
CC(=O)N1N=C2/C(=C/c3ccccc3)CCCC2C1c1ccccc1 (stereo not drawn)	70.8µM*	-8.3%	u	26.7µM*	0.4%	-21.8%
Cc1c(Cl)cccc1N1C(=O)CC(Sc2ccccc2N)C1=O (stereo not drawn)	x	x	x	-8.2%	x	x
CN1C(=O)/C(=C/c2cc(C(C)(C)C)c(O)c(C(C)(C)C)c2)NC1=S	-6.6%	42.0%	0.0%	0.1%	x	-0.4%
COc1ccc(C(=O)N/N=C/c2ccc(OC)c(CN3CCN(c4ccc(F)cc4)CC3)c2)cc1	-7.1%	-11.9%	u	3.4%	1.7%	2.0%
O=[N+]([O-])c1ccc(CN2CCCCCC2)cc1	7.4%	37.7%	-13.3%	-6.6%	-1.8%	-1.6%
CC1CN(CCCCSc2ccccc2)CC(C)O1 (stereo not drawn)	-5.6%	36.6%	5.1%	0.6%	-0.7%	0.0%
O=c1cnnc(N/N=C/c2cccs2)[nH]1	-4.1%	15.9%[57 µM]	-28.0%	-3.4%	x	79.4µM*
COc1ccc(N2CCN(CC(O)COC(c3ccccc3)c3ccccc3)CC2)cc1 (stereo not drawn)	-0.7%	u	44.7µM*	0.8%	x	44.7µM*
Cc1cccc(NC(=O)C2CCCN(S(=O)(=O)c3ccc(Br)s3)C2)c1 (stereo not drawn)	-13.3%	40.4%	-3.8%	x	x	2.0%
O=C(NCc1cccc(Cl)c1)c1ccc2nc[nH]c2c1	19.0%	36.7%	3.9%[57.1 µM]	-5.0%	16.9%	-18.9%
CN(C)CCN1C(=O)C(=O)/C(=C(/O)c2ccc3c(c2)OCCO3)C1c1ccccn1 (stereo not drawn)	-0.5%	26.5%	-30.6%	2.1%	-0.3%	56.2µM*
O=C(O)CNC(=O)CC1S/C(=N/N=C/c2ccccc2O)NC1=O (stereo not drawn)	u	14.4%	u	23.8µM*	x	50.1µM*
COc1ccccc1-c1cc(C(F)(F)F)nc(S(=O)(=O)CCCC(=O)NC(C)C)n1	u	51.7%	-6.0%	u	0.8%	9.6%
C=CCc1cc(OC)ccc1OCCCCn1cncn1	-9.1%	u	5.62µM*	-10.8%	-6.8%	50.1µM*
CC(Oc1ccccc1)C(=O)Nc1nc(-c2ccncc2)cs1 (stereo not drawn)	6.5%	31.3%	-9.7%	-16.7%	0.1%	2.8%
SMILES	VDR inhibitor	HP1b binding inh	JMJD2A Tudor	PLK1 PBD inh	L3MBTL1 inh	BAZ2B inh
COc1ccc(C(CNC(=O)c2cccc(N(C)C)c2)N2CCCC2)cc1 (stereo not drawn)	5.6%	-26.8%	44.7µM*	0.1%	-23.9%	50.1µM*
CCCCCC(=O)NC(Cc1ccc(OC)c([N+](=O)[O-])c1)C(=O)O (stereo not drawn)	u	30.6%	u	21.2µM*	x	0.1%
CCN1C(=O)CC(Sc2ccccc2C(=O)O)C1=O (stereo not drawn)	-5.2%	17.1%	-13.2%	-3.1%	x	u
CCOc1ccc(CCN2C(=S)N([C@@H](Cc3ccc(O)cc3)CN3CCC[C@@H]3CN3C(=S)NC[C@@H]3CC(C)C)C[C@@H]2Cc2ccc(O)cc2)cc1	x	x	x	-6.3%	x	x
CCC(C)c1ccc(OCCCCN2CCOCC2)cc1 (stereo not drawn)	-9.2%	u	35.5µM*	-11.5%	x	50.1µM*
O=C(c1ccccc1)c1ccc(OCC(O)CN2CCCCC2)cc1 (stereo not drawn)	-3.1%	31.5%	4.0%	-0.2%	-3.5%	12.6%
C=CCN1C(=O)C(O)(CC(=O)c2ccc(-n3cccc3)cc2)c2ccccc21 (stereo not drawn)	u	u	u	-7.6%	u	50.1µM*
CN(Cc1ccccc1)c1nc(-c2cccc([N+](=O)[O-])c2)nc2ccccc12	u	-8.2%	31.6µM*	26.7µM*	4.2%	-24.3%
CCC(=O)c1ccccc1OCCCCn1cncn1	-10.2%	u	5.62µM*	-11.9%	-0.2%	28.2µM*
CC(NC(=O)CCn1c(=O)c2cccn2c2ccc(F)cc21)c1ccccc1 (stereo not drawn)	2.1%	21.3%	-3.6%	x	x	-15.7%
CC(=O)Nc1ccc(S(=O)(=O)NCC(=O)NNC(=O)c2csc(N3CCOCC3)n2)cc1	4.2%	53.0%	-10.9%	21.2µM*	8.6%	-6.4%
COc1cccc2oc(SC)cc(=O)c12	-24.9%	x	x	x	x	x
CC1=C(C(=O)NCc2ccccn2)C2(CCC(C)CC2)OC1=O (stereo not drawn)	8.5%	15.8%	28.2µM*	-2.2%	-17.7%	79.4µM*
O=C(c1ccco1)N1CCN(C(=O)c2ccco2)CC1	x	x	x	-8.2%	x	x
CCOc1ccc(C2/C(=C(/O)c3ccc(S(=O)(=O)N4CCCCC4)cc3)C(=O)C(=O)N2CCCOC)cc1OC (stereo not drawn)	-9.7%	34.6%	-4.1%	-1.0%	x	-22.1%
S=c1[nH]cnc2sc(Nc3ccccc3)nc12	70.8µM*	30.5%	-35.5%	-27.8%	-28.8%	-9.1%
